Assay results from PubChem BioAssay (NCATS).
Results filed as inconclusive are left out. Calls of active or inactive are those of the source. Calls follow the shape of the dose curve; as a rule, active = well fitted inhibition curve with a large enough effect; inconclusive = small, poorly fitted or top-dose-only effect; inactive = flat fitted curve, though single readings scatter.

Tested on: CRL-7250
Experiment: qHTS assay to identify novel small-molecules to repurpose for Merkel cell carcinoma treatment (AID 1296009); also: nearly all actives have a fitted effect of over 60% in size
Settings: MCC and control cell lines, CellTiter-Glo viability, 72 h; series mostly up to 92 µM; activity change, negative = cytotoxicity: at the top concentration
How it was run: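 Cells exposed to NPC (8-point) and MIPE (11-point) compound dilutions for 72 hr at 37 degree celsius; viability read by CellTiter-Glo luminescence, normalized to no-cell and DMSO in-plate controls.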

| Compound | outcome |
| --- | --- |
| C=CC1(C)CC2CCC3C(C)(C(=O)O)CCCC3(C)C2=CC1=O (centres undefined) | inactive |
| COc1cc2c(cc1O)C1(Cc3ccc4c(c3C1O)OCO4)[N+](C)([O-])CC2 (centres undefined) | inactive |
| CCc1cc2c(cc1CC)CC(NCC(O)c1ccc(O)c3[nH]c(=O)ccc13)C2 (centres undefined) | inactive |
| O=C(O)/C=C/c1ccc(O[C@@H]2O[C@H](CO)[C@@H](O)[C@H](O)[C@H]2O)cc1 | inactive |
| CC(C)C1CCC(C(=O)N[C@@H](Cc2ccccc2)C(=O)O)CC1 (some centres undefined) | inactive |
| COc1cc([C@@H]2Oc3c(OC)cc(CCCO)cc3[C@@H]2CO[C@@H]2O[C@H](CO)[C@@H](O)[C@H](O)[C@H]2O)ccc1O | inactive [at 17.4 µM] |
| CCC/C=C1\OC(=O)C2=C1CCC(O)C2O (centres undefined) | inactive |
| CC(=O)OC(C)(C)/C=C/C(=O)[C@](C)(O)C1[C@H](O)C[C@@]2(C)[C@@H]3CC=C4[C@@H](C[C@H](O[C@@H]5O[C@H](CO)[C@@H](O)[C@H](O)[C@H]5O)C(=O)C4(C)C)[C@]3(C)C(=O)C[C@]12C (some centres undefined) | inactive [at 17.4 µM] |
| CC(=O)NC(CCC(=O)O)C(=O)NCCc1ccc(O)cc1 (centres undefined) | inactive |
| O=C1NC(Cc2c[nH]c3ccccc23)C(=O)NC1Cc1cnc[nH]1 (centres undefined) | inactive |
| Cn1nc(C(C)(C)C)cc1C(=O)NC(Cc1cccc(Cl)c1)C(=O)NCC#N (centres undefined) | inactive |
| CC(C)c1c(O)ccc2c1CC[C@H]1C(C)(C)CCC[C@]21C | inactive |
| CC(C)S(=O)(=O)N[C@H]1CCOC[C@@H]1c1ccc(-c2ccc(C#N)s2)cc1 | inactive |
| C=C1CC/C=C(/CO)C(=O)C[C@@H]2[C@@H]1CC2(C)C | inactive |
| NC(=O)c1cccc(-c2cc(O)cc(OC(=O)NC3CCCCC3)c2)c1 | inactive [at 17.4 µM] |
| CN(C)c1ccc(C2O[C@@H](c3ccccc3)C[C@H](c3ccccc3)O2)cc1 (some centres undefined) | inactive |
| COC(=O)c1cc(OC)c(O[C@@H]2O[C@@H](C)[C@H](O)[C@@H](O)[C@H]2O)c(OC)c1 | inactive |
| O=S(=O)(Nc1ccccn1)c1ccc(N=Cc2c(O)[nH]c3ccc4ncsc4c23)cc1 | inactive [at 9.27 µM] |
| COc1cc(COC2OC(CO)C(O)C(O)C2O)cc(OC)c1O (centres undefined) | inactive |
| CCOC(=O)c1sc(NC(=O)[C@H](C(C)C)n2c(=O)[nH]c3ccccc3c2=O)nc1C | inactive |
| COCCOc1cnc2ccn([C@H](C)c3nnc4c(F)cc(-c5cnn(C)c5)cn34)c(=O)c2c1 | inactive |
| COC(=O)[C@H](O)[C@H]1C(C)(C)[C@H](OC(C)=O)[C@@]2(O)C(=O)[C@]1(C)C1CC[C@]3(C)C(CC(=O)O[C@H]3c3ccoc3)[C@]13O[C@@H]32 (some centres undefined) | inactive [at 17.4 µM] |
| C[C@@H]1O[C@@H](O[C@H]2[C@H](O)[C@@H](O)[C@H](OC[C@H]3O[C@@H](OC(=O)[C@]45CCC(C)(C)C[C@H]4C4=CCC6[C@@]7(C)C[C@@H](O)[C@H](O)[C@@](C)(CO)C7[C@H](O)C[C@@]6(C)[C@]4(C)CC5)[C@H](O)[C@@H](O)[C@@H]3O)O[C@@H]2CO)[C@H](O)[C@H](O)[C@H]1O (some centres undefined) | inactive [at 9.27 µM] |
| Cc1occc(=O)c1O[C@@H]1O[C@H](COC(=O)CC(C)(O)CC(=O)O)[C@@H](O)[C@H](O)[C@H]1O (some centres undefined) | inactive [at 17.4 µM] |
| CCC(C)/C=C(C)/C=C/C1=CC2=C(Cl)C(=O)C(C)(OC(C)=O)C(=O)C2=CN1C1CCCCN(C(CCC(N)=O)C(=O)O)C1=O (centres undefined) | inactive [at 17.4 µM] |
| O=C(/C=C/c1ccc(O)cc1)OCC1OC(O)C(OC2OC(CO)C(O)C(O)C2O)C(O)C1O (centres undefined) | inactive [at 17.4 µM] |
| Cc1c(NC(=O)N2CCOCC2)ccc2c1c1ccccc1n2C(C)C | inactive |
| C=C1C[C@]23C[C@H]1CC[C@H]2[C@]1(C)CCC[C@@](C)(C(=O)O)[C@H]1[C@@H]3C(=O)O | inactive |
| CC1=CC(=O)C(=C(C)C)CC2C(C)(O)CCC12O (centres undefined) | inactive |
